Experiments:
Conditions in all cases: concentration: 1 μM, replicates: in singlicate; n = 1
[1] = tested on: NEK4
[2] = tested on: NEK5
[3] = tested on: NEK6
[4] = tested on: NEK7
[5] = tested on: NEK9
[6] = tested on: T1, NIK
T1 construct: gene MAP3K14

[7] = tested on: T2, NIM1
T2 construct: gene MGC42105

[8] = tested on: NLK
[9] = tested on: T3, OSR1
T3 construct: gene OXSR1

[10] = tested on: PAK1
[11] = tested on: PAK2
[12] = tested on: PAK3
[13] = tested on: PAK4
[14] = tested on: PAK6
[15] = tested on: PAK7
[16] = tested on: T4, PCTK1
T4 construct: gene CDK16

[17] = tested on: T5, PCTK2
T5 construct: gene CDK17

[18] = tested on: T6, PCTK3
T6 construct: gene CDK18

[19] = tested on: PDGFRA
[20] = tested on: PDGFRB
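Also: KINOMEscan kinase panel screen.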

| Compound | %Inh [1] [%] | %Inh [2] [%] | %Inh [3] [%] | %Inh [4] [%] | %Inh [5] [%] | %Inh [6] [%] | %Inh [7] [%] | %Inh [8] [%] | %Inh [9] [%] | %Inh [10] [%] | %Inh [11] [%] | %Inh [12] [%] | %Inh [13] [%] | %Inh [14] [%] | %Inh [15] [%] | %Inh [16] [%] | %Inh [17] [%] | %Inh [18] [%] | %Inh [19] [%] | %Inh [20] [%] |
| --- | --- | --- | --- | --- | --- | --- | --- | --- | --- | --- | --- | --- | --- | --- | --- | --- | --- | --- | --- | --- |
| CCS(=O)(=O)c1ccc(OC)c(Nc2ncc(-c3ccc(F)cc3)o2)c1.Cl [GW591947] | 0 | 9 | 0 | 0 | 11 | 0 | 5 | 22 | 4 | 0 | 13 | 0 | 0 | 0 | 14 | 4 | 0 | 16 | 0 | 24 |
| COc1ccc(-c2cc3c(C)nc(N)nc3n([C@H]3CC[C@H](O)CC3)c2=O)cn1 | 0 | 0 | 0 | 0 | 0 | 2 | 0 | 13 | 0 | 7 | 11 | 0 | 21 | 0 | 0 | 0 | 0 | 0 | 0 | 0 |
| COc1cc2nccc(Nc3ccc(OCc4ccc(NC(C)=O)cc4)cc3)c2cc1OC.Cl [GW440135] | 0 | 0 | 0 | 100 | 94.8 | 16 | 24 | 10 | 0 | 0 | 0 | 0 | 9 | 0 | 0 | 9 | 0 | 0 | 93.1 | 99.6 |
| COc1ccc(-c2coc3ccc(-c4nnc(SCc5cccc(C#N)c5)o4)cc23)cc1 | 3 | 0 | 16 | 0 | 0 | 2 | 5 | 0 | 0 | 18 | 34 | 0 | 14 | 19 | 15 | 0 | 0 | 2 | 20 | 10 |
| COc1cc(Nc2nccc(N3CCC(NC(=O)C4COc5ccccc5O4)C3)n2)cc(OC)c1OC (stereo not shown) [GSK1379761] | 7 | 97.3 | 21 | 49 | 37 | 42 | 28 | 5 | 2 | 0 | 0 | 10 | 0 | 0 | 3 | 4 | 0 | 10 | 1 | 45 |
| COc1cc2ncn(-c3cc(OCc4ccncc4)c(C(N)=O)s3)c2cc1OC [GSK336313] | 0 | 23 | 0 | 0 | 15 | 0 | 0 | 11 | 31 | 16 | 3 | 0 | 0 | 4 | 0 | 9 | 0 | 18 | 0 | 27 |
| CCc1nc(-c2cccc(C)c2)c(-c2ccncc2)s1 | 0 | 0 | 3 | 0 | 0 | 0 | 0 | 81 | 0 | 28 | 16 | 0 | 15 | 3 | 0 | 0 | 1 | 2 | 0 | 70 |
| COc1cc2ncn(-c3cc(OCCCc4ccccc4)c(C(N)=O)s3)c2cc1OC [GSK205189] | 0 | 0 | 0 | 0 | 6 | 0 | 0 | 0 | 2 | 36 | 26 | 6 | 0 | 0 | 0 | 0 | 0 | 19 | 0 | 25 |
| O=C(NCCNc1ccnc(Nc2ccc(F)cc2)n1)Nc1ccc2c(c1)OCO2 [GSK1379882] | 0 | 15 | 0 | 0 | 12 | 22 | 18 | 0 | 0 | 0 | 0 | 0 | 0 | 12 | 7 | 14 | 0 | 0 | 6 | 53 |
| COc1ccc(CNC(=O)NC2CCN(c3ccnc(Nc4ccc(F)cc4)n3)C2)cc1 (stereo not shown) [GSK1379706] | 0 | 35 | 21 | 0 | 0 | 26 | 0 | 37 | 0 | 0 | 0 | 0 | 0 | 0 | 3 | 0 | 18 | 39 | 14 | 43 |
| CCC(=O)c1c(-c2ccccc2)c2cc(Cl)ccc2c(=O)n1Cc1cc(S(C)(=O)=O)n(CC(N)=O)n1 | 0 | 0 | 0 | 0 | 0 | 0 | 14 | 0 | 0 | 32 | 5 | 0 | 5 | 1 | 0 | 0 | 0 | 13 | 0 | 10 |

Source: PMC5540273 (PLoS ONE, 2017)
